Results published in PubChem BioAssay AID1159580 (chemical genetic matrix, 2015).
In all, about 5,500 compounds went through this assay and about 2,000 (36%) were called active. Another 18% or so got no clear call; they are omitted. Rule as the data show it: active = normalized growth mostly below about 0.91 (no sharp cut-off); inconclusive = no clear call, values can overlap the other calls; inactive = mostly above about 0.92. Some of the results follow.

Test: chemical genetic growth profiling, strain panel (AID 1159580);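 also: tested at 20 µM; growth read once vehicle control cultures reached saturation at 30 °C; 1 = growth at the plate median or of vehicle wells; lower values mean less growth of the strain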
Settings: S. cerevisiae deletion strains, growth OD

Measured: normalized growth

COc1cc2occ(-c3ccccc3)c(=O)c2c(OC)c1C
active: locus YDL192W, strain arf1, stronger effect = lower value 0.903 | locus YDR137W, strain rgp1, stronger effect = lower value 0.765 | locus YDR318W, strain mcm21, stronger effect = lower value 0.891 | locus YDR392W, strain spt3, stronger effect = lower value 0.707 | locus YDR502C, strain sam2, stronger effect = lower value 0.919 | locus YER167W, strain BCK2, stronger effect = lower value 0.881 | locus YGL086W, strain mad1, stronger effect = lower value 0.901 | locus YGR252W, strain gcn5, stronger effect = lower value 0.707 | locus YHR079C, strain IRE1 (second series), stronger effect = lower value 0.911 | locus YHR200W, strain rpn10, stronger effect = lower value 0.905
inactive: locus YAL013W, strain DEP1, stronger effect = lower value 0.947 | locus YAL021C, strain ccr4, stronger effect = lower value 0.996 | locus YAL026C, strain drs2, stronger effect = lower value 0.96 | locus YAL030W, strain snc1, stronger effect = lower value 0.967 | locus YBL061C, strain skt5, stronger effect = lower value 0.985 | locus YBR009C, strain hhf1, stronger effect = lower value 0.978 | locus YBR021W, strain FUR4, stronger effect = lower value 0.923 | locus YBR023C, strain chs3, stronger effect = lower value 0.966 | locus YBR171W, strain sec66, stronger effect = lower value 0.965 | locus YBR229C, strain ROT2, stronger effect = lower value 0.959 | locus YBR231C, strain swc5, stronger effect = lower value 0.966 | locus YBR279W, strain paf1, stronger effect = lower value 0.992 | locus YCL011C, strain gbp2, stronger effect = lower value 0.973 | locus YCL016C, strain dcc1, stronger effect = lower value 0.968 | locus YCL029C, strain bik1, stronger effect = lower value 0.933 | locus YCL061C, strain MRC1, stronger effect = lower value 0.973 | locus YCL069W, strain vba3, stronger effect = lower value 0.975 | locus YCR088W, strain abp1, stronger effect = lower value 0.972 | locus YDL005C, strain med2, stronger effect = lower value 1.02 | locus YDL035C, strain GPR1, stronger effect = lower value 0.915 | locus YDL040C, strain nat1, stronger effect = lower value 0.973 | locus YDL074C, strain BRE1, stronger effect = lower value 0.817 | locus YDL101C, strain DUN1, stronger effect = lower value 0.953 | locus YDL134C, strain PPH21, stronger effect = lower value 0.963 | locus YDL185W, strain tfp1, stronger effect = lower value 0.945 | locus YDR001C, strain nth1, stronger effect = lower value 0.967 | locus YDR069C, strain doa4, stronger effect = lower value 0.995 | locus YDR101C, strain arx1, stronger effect = lower value 0.934 | locus YDR150W, strain NUM1, stronger effect = lower value 0.963 | locus YDR159W, strain sac3, stronger effect = lower value 0.98 | locus YDR162C, strain NBP2, stronger effect = lower value 0.875 | locus YDR195W, strain ref2 1.1 | locus YDR297W, strain sur2, stronger effect = lower value 0.974 | locus YDR334W, strain swr1, stronger effect = lower value 0.968 | locus YDR335W, strain msn5, stronger effect = lower value 0.991 | locus YDR388W, stronger effect = lower value 0.935 | locus YEL003W, strain gim4, stronger effect = lower value 0.978 | locus YEL037C, strain rad23, stronger effect = lower value 0.977 | locus YEL061C, strain CIN8 (second series), stronger effect = lower value 0.978 | locus YEL061C, strain CIN8, stronger effect = lower value 0.968 | locus YER015W, strain faa2, stronger effect = lower value 0.981 | locus YER016W, strain bim1, stronger effect = lower value 0.97 | locus YER110C, stronger effect = lower value 0.938 | locus YER111C, strain swi4, stronger effect = lower value 1 | locus YER155C, strain BEM2 (second series), stronger effect = lower value 0.886 | locus YER155C, strain BEM2, stronger effect = lower value 0.961 | locus YFR010W, strain ubp6, stronger effect = lower value 0.991 | locus YGL078C, strain dbp3, stronger effect = lower value 0.975 | locus YGL167C, strain pmr1, stronger effect = lower value 0.965 | locus YGL173C, strain kem1, stronger effect = lower value 0.983 | locus YGL227W, strain vid30, stronger effect = lower value 0.989 | locus YGL240W, strain doc1, stronger effect = lower value 0.944 | locus YGL248W, strain PDE1, stronger effect = lower value 0.961 | locus YGL253W, strain hxk2, stronger effect = lower value 0.971 | locus YGR078C, strain PAC10, stronger effect = lower value 0.932 | locus YGR135W, strain pre9, stronger effect = lower value 0.918 | locus YGR229C, strain SMI1, stronger effect = lower value 0.813 | locus YHR013C, strain ard1, stronger effect = lower value 0.976 | locus YHR027C, strain rpn1, stronger effect = lower value 0.989 | locus YHR030C, strain SLT2, stronger effect = lower value 0.948 | locus YHR094C, strain hxt1, stronger effect = lower value 0.956 | locus YHR129C, strain ARP1, stronger effect = lower value 0.949 | locus YHR142W, strain chs7, stronger effect = lower value 0.917 | locus YIL066C, strain RNR3, stronger effect = lower value 0.874 | locus YIL073C, strain SPO22, stronger effect = lower value 0.818 | locus YIL125W, strain kgd1, stronger effect = lower value 0.955 | locus YIR030C, strain dcg1, stronger effect = lower value 0.937 | locus YJL092W, strain hpr5, stronger effect = lower value 0.977 | locus YJL095W, strain BCK1 (second series), stronger effect = lower value 0.975 | locus YJL095W, strain BCK1, stronger effect = lower value 0.847 | locus YJL115W, strain asf1, stronger effect = lower value 0.998 | locus YJL129C, strain trk1, stronger effect = lower value 0.891 | locus YJL134W, strain LCB3, stronger effect = lower value 0.965 | locus YJL154C, strain vps35, stronger effect = lower value 0.99 | locus YJL164C, strain tpk1, stronger effect = lower value 0.937 | locus YJL166W, strain qcr8, stronger effect = lower value 0.975 | locus YJL168C, strain set2, stronger effect = lower value 0.946 | locus YJL187C, strain SWE1 (second series), stronger effect = lower value 0.934 | locus YJL187C, strain SWE1, stronger effect = lower value 0.976
